The record followed here is PubChem BioAssay (EPA / NIEHS).

In general, AC50 refers to the midpoint of the concentration-response curve, whichever way the signal moves.

The source made the active and inactive calls. Rule for the calls: active = hit-call score of the fitted dose curve at least 0.9, where 1 is the maximum; inactive = score below 0.9.

Read-out in test [1]: Interferon-gamma inducible Protein 10 (IP10), CXCL10 (gene 3627)
In words: BSK_BE3C_IP10: BioMAP Diversity Plus: BE3C Assay for Interferon-gamma inducible Protein 10 (IP10) Biomarker Activity (AID 2283034). The following applies: primary human bronchial epithelial cells; actives raise or lower the signal. In outline:
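BE3C cells (human bronchial epithelial, primary); 24 h exposure; ELISA for IP-10; DMSO-referenced bidirectional fit.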

Read-out in test [2]: Monokine induced gamma interferon (MIG), CXCL9 (gene 4283)
In words: BSK_BE3C_MIG: BioMAP Diversity Plus: BE3C Assay for Monokine induced gamma interferon (MIG) Biomarker Activity (AID 2283035). To be noted: primary human bronchial epithelial cells; actives raise or lower the signal. In a few lines:
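hu bronchial epithelial 1° cells, 24 h cpd; MIG by ELISA; bidirectional fit, DMSO = baseline.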

Read-out in test [3]: Transforming growth factor beta 1 (TGFb1), TGFB1 (gene 7040)
Kind of test: BSK_BE3C_TGFb1: BioMAP Diversity Plus: BE3C Assay for Transforming growth factor beta 1 (TGFb1) Biomarker Activity (AID 2283036;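 for outcome: TGF-b1 protein level measured by ELISA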). The following applies: primary human bronchial epithelial cells; actives raise or lower the signal. In a few lines: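 TGF-b1 measured via ELISA, 24 h after chemical dosing of human bronchial epithelial cells (BE3C). Overt cytotoxicity assessed in parallel by SRB (0.1%, TCA-fixed, 560 nm); analysis bidirectional relative to DMSO.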

Read-out in test [4]: Plasminogen activator inhibitor-1 (PAI1), SERPINE1 (gene 5054)
Kind of test: BSK_BE3C_PAI1: BioMAP Diversity Plus: BE3C Assay for Plasminogen activator inhibitor-1 (PAI1) Biomarker Activity (AID 2283037). The following applies: primary human bronchial epithelial cells; actives raise or lower the signal. In outline: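 In this multiplexed primary-cell system, bronchial epithelial cells receive test chemical and are sampled at 24 h. PAI-1 is read by ELISA, with DMSO serving as negative control for bidirectional fitting.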

Read-out in test [5]: urokinase plasminogen activator (uPA), PLAU (gene 5328)
In words: BSK_BE3C_uPA: BioMAP Diversity Plus: BE3C Assay for urokinase plasminogen activator (uPA) Biomarker Activity (AID 2283038).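 For outcome: uPA protein level quantified by ELISA in cell cultures; uPA read one day after compound addition.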 To be noted: primary human bronchial epithelial cells; actives raise or lower the signal. In outline: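 Primary human bronchial epithelial cells, uPA measured by ELISA 24 h after dosing. Bidirectional change relative to DMSO; cytotoxicity checked in parallel cultures by sulforhodamine B total-protein staining.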

Read-out in test [6]: Urokinase-type plasminogen activator receptor (uPAR), PLAUR (gene 5329)
Kind of test: BSK_BE3C_uPAR: BioMAP Diversity Plus: BE3C Assay for Urokinase-type plasminogen activator receptor (uPAR) Biomarker Activity (AID 2283039).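 For outcome: uPAR protein level measured by ELISA on the cells; cells exposed to compound for one day before measurement.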 The following applies: primary human bronchial epithelial cells; actives raise or lower the signal. In a few lines:
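Chemically treated human bronchial epithelial cells (lung primary) are assayed for uPAR by ELISA after 24 h, with data fitted in both directions using DMSO as negative control.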

Read-out in test [7]: Interleukin-6 (IL6), IL6 (gene 3569)
Kind of test: BSK_CASM3C_IL6: BioMAP Diversity Plus: CASM3C Assay for Interleukin-6 (IL6) Biomarker Activity for (AID 2283040). To be noted: primary human coronary artery smooth muscle cells; actives raise or lower the signal.

Read-out in test [8]: Tissue plasminogen activator (tPA), PLAT (gene 5327)
Kind of test: BSK_BE3C_tPA: BioMAP Diversity Plus: BE3C Assay for Tissue plasminogen activator (tPA) Biomarker Activity (AID 2283041).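 For outcome: tPA level quantified by ELISA one day after compound addition.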 To be noted: primary human bronchial epithelial cells; actives raise or lower the signal. In outline:
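Using human lung primary bronchial epithelial cells, tPA was measured by ELISA 24 h after dosing; data fitted relative to DMSO.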

Read-out in test [9]: Interleukin-8 (IL8), CXCL8 (gene 3576)
Kind of test: BSK_CASM3C_IL8: BioMAP Diversity Plus: CASM3C Assay for Interleukin-8 (IL8) Biomarker Activity (AID 2283042).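 Note: IL-8 protein level quantified by ELISA.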 The following applies: primary human coronary artery smooth muscle cells; actives raise or lower the signal.

Read-out in test [10]: Vascular cell adhesion molecule 1 (VCAM1), VCAM1 (gene 7412)
In words: BSK_4H_VCAM1: BioMAP Diversity Plus: 4H Assay for Vascular cell adhesion molecule 1 (VCAM1) Biomarker Activity (AID 2283033).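 For outcome: cell-surface VCAM-1 protein measured by ELISA.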 The following applies: primary human endothelial cells (HUVEC); actives raise or lower the signal. In outline:
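In this human endothelial (HUVEC) system, biomarker ELISA was run 24 h after compound addition, and total protein in parallel wells was assessed by SRB at 560 nm; DMSO served as negative control.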

In the case of `CC1(C)[C@H](C(=O)O[C@H](C#N)c2cccc(Oc3ccccc3)c2)[C@@H]1/C=C(\Cl)C(F)(F)F`, the result in test [1], in [2], in [3], in test [4], in [5] and in test [6] was inactive. The outcome in test [7], in test [8] and in test [9] was inactive.

Take `OC(Cc1ccccc1Cl)(Cn1[nH]cnc1=S)C1(Cl)CC1` (stereo unspecified): the AC50 in test [1] is 15.8 µM (active); in test [2], 31.1 µM (active); in [3] it was 8.86 µM (active); in test [4], 6.3 µM (active); in test [5], 20 µM (active); in test [6], 12.6 µM (active). For the same compound, the AC50 in test [8] was 20 µM (active). For the same compound, the outcome in test [7] and in test [9] was inactive.

Regarding `C=CC(Cl)CCl` (stereo unspecified), the result in test [10], in test [1], in test [2], in [3], in [4] and in [5] was inactive. Besides, the outcome in test [6], in test [7], in test [8] and in test [9] was inactive.

As for `NC(=O)CCl`, the outcome in [1], in [2], in test [3], in test [4], in test [5] and in test [6] was inactive. Besides, the result in [7], in test [8] and in test [9] was inactive.

Regarding `Oc1c(Cl)cc(Cl)cc1Cl`, the outcome in test [10], in test [1], in test [2], in test [3], in test [4] and in [5] was inactive. The result in [6], in test [7], in test [8] and in test [9] was inactive.

`CC(C)(C)c1ccccc1O`: the result in test [10], in test [1], in [2], in [3], in [4] and in test [5] was inactive. The result in test [6], in test [7], in test [8] and in test [9] was inactive.

On to `CCC(C)(C#N)N=NC(C)(C#N)CC` (stereo unspecified), for which the result in test [10], in test [1], in [2], in [3], in test [4] and in test [5] was inactive. Further, the outcome in test [6], in test [7], in [8] and in test [9] was inactive.

As for `Oc1ccc(Cc2ccc(O)cc2)cc1`, the result in [10], in test [1], in test [2], in test [3], in [4] and in test [5] was inactive. Moreover, the result in test [6], in test [7], in [8] and in test [9] was inactive.

Consider `O=C(O)COc1cc(Cl)c(Cl)cc1Cl`, for which the outcome in [10], in [1], in test [2], in test [3], in [4] and in [5] was inactive. For the same compound, the result in [6], in test [7], in test [8] and in [9] was inactive.

With `OCCN(CCO)CCO`, the outcome in test [10], in [1], in [2], in test [3], in test [4] and in test [5] was inactive. The result in test [6], in test [7], in test [8] and in [9] was inactive.

Take `Cc1cc(Cl)ccc1OC(C)C(=O)O` (stereo unspecified): the result in test [10], in test [1], in [2], in test [3], in test [4] and in [5] was inactive. Further, the outcome in [6], in test [7], in test [8] and in [9] was inactive.

With `Cc1ccccc1OP(=O)(Oc1ccccc1)Oc1ccccc1`, the AC50 in test [10] is 26.1 µM (active). Besides, the result in [1], in [2], in [3], in [4], in test [5] and in test [6] was inactive. Also, the outcome in test [7], in test [8] and in test [9] was inactive.

Turning to `CCCCOC(=O)COC(=O)c1ccccc1C(=O)OCCCC`, the result in test [10], in test [1], in test [2], in test [4], in test [5] and in [6] was inactive. Also, the result in test [7], in test [8] and in test [9] was inactive.

Consider `Nc1c(Oc2ccccc2)cc(O)c2c1C(=O)c1ccccc1C2=O`, for which the result in test [10], in [1], in [2], in test [3], in [5] and in test [6] was inactive. In addition, the outcome in [7], in test [8] and in test [9] was inactive. Besides, in test [4], the AC50 was 2.43 µM (active).

On to `CCCCCCCCCCCCc1cccc(S(=O)(=O)O)c1`, for which the outcome in [10], in test [7] and in test [9] was inactive. For the same compound, the AC50 in test [1] was 13 µM (active); in test [2], 30.1 µM (active); in test [3], 5.79 µM (active); in test [4] it was 23.7 µM (active); in [5] it was 28.4 µM (active); in test [6], 29.1 µM (active). For the same compound, in [8], the AC50 was 3.92 µM (active).

For the compound `O=C1C=CC(=O)c2ccccc21`, the AC50 in [10] is 1.95 µM (active); in [1], 2.01 µM (active); in test [2] it was 6.51 µM (active); in [3], 2.26 µM (active); in [4], 3.25 µM (active); in test [5], 4.36 µM (active). Besides, the AC50 is 4.59 µM (active) in [6], 9.25 µM (active) in test [7], 3.27 µM (active) in test [8] and 20 µM (active) in [9].
